# Measurements published in PubChem BioAssay (Tox21).
# Values joined by “and” are separate entries in the source; they are usually repeats but may differ in a detail not shown here. Equal values may be shown once. Results filed as inconclusive are left out. Where a call stands in place of a potency, no number is given. Some compounds were tested as several samples or in several runs, with calls that do not always agree. Active and inactive are the calls of the source. The call rests on the fitted dose curve; in most records, active means well fitted curve in the direction sought with a large enough effect in the repeat runs; inconclusive means weak or mixed curves; inactive means no such curve, though single readings can be large; an effect the other way counts as inactive or inconclusive.
# Assays:
# [1] = Caspase-3/7 induction in CHO-K1 cells by small molecules, qHTS assay (AID 1346980); further: nearly all actives have a fitted effect of over 15% in size
# Summary of the method: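 Wild-type CHO-K1 cells exposed to compounds for 17hr at 37 C, 5% CO2. Caspase-3/7 activity then measured by Caspase-Glo 3/7 luminescence after 30min at room temperature.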
# [2] = Caspase-3/7 induction in HepG2 cells by small molecules, qHTS cell viability counter screen (AID 1346981); further: nearly all actives have a fitted effect of over 30% in size; further: potency means the concentration at half of the fitted maximal effect
# Summary of the method: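 Fluorescence read-out of live-cell protease activity (CellTiter-Fluor) after 1 hr with reagent. This was measured in the same wells as the caspase-3/7 luminescence, on HepG2 cells exposed to DMSO-dissolved compounds for 16 hr at 37 C.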
# [3] = target: Nuclear receptor subfamily 1 group I member 2 (Homo sapiens) (UniProt O75469); test: Human pregnane X receptor (PXR) small molecule agonists, qHTS assay (AID 1346982); further: nearly all actives have a fitted effect of over 35% in size; further: potency means the concentration at half of the fitted maximal effect
# Nuclear receptor subfamily 1 group I member 2 (Homo sapiens), sequence (O75469 whole entry, looked up): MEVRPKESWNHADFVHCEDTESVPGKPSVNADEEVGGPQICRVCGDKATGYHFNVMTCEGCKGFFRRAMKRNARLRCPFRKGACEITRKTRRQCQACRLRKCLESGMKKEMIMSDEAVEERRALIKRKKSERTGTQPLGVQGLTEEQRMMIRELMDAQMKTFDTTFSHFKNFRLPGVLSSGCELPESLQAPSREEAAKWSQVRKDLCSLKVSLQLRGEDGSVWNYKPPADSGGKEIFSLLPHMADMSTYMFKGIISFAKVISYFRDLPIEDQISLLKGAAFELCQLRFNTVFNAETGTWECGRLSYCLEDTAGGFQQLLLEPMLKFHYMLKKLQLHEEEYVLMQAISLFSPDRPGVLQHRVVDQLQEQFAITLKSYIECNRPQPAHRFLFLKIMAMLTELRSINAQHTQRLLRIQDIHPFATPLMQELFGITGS
# Summary of the method: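 HepG2 PXR-Luc reporter line, 5% charcoal-stripped FBS; 5 hr pre-incubation, compound (DMSO) 24 hr at 37 C/5% CO2; ONE-Glo 30 min RT; luminescence read-out.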
# [4] = target: Nuclear receptor subfamily 1 group I member 2 (Rattus norvegicus) (UniProt Q9R1A7); test: Rat pregnane X receptor (rPXR) activation by small molecules, qHTS assay (AID 1346983); conditions: rPXR luciferase reporter cells, One-Glo luminescence, 24 h; max activation: stronger effect = higher value; further: nearly all actives have a fitted effect of over 20% in size; further: potency means the concentration at half of the fitted maximal effect
# Nuclear receptor subfamily 1 group I member 2 (Rattus norvegicus), sequence (Q9R1A7 whole entry, looked up): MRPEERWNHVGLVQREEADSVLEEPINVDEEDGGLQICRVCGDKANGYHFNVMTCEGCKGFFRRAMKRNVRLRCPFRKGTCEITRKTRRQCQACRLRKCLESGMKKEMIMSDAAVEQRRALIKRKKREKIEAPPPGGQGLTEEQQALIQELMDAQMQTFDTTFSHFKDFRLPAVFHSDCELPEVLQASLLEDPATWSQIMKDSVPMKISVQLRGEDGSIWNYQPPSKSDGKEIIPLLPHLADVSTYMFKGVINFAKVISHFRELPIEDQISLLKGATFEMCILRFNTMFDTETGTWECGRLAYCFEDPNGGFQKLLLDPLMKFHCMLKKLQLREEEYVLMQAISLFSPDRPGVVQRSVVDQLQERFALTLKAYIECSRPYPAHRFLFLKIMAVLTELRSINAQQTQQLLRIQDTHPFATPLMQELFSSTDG
# Summary of the method: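 Cell-based rPXR activation assay: rPXR cells, 2,000 per well, rested 5hr at 37 C, then exposed to compounds in DMSO for 24 hr at 37 C. Luciferase activity read by One-Glo luminescence after 30 min at room temperature.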
# [5] = target: Cytochrome P450 2D6 (Homo sapiens) (UniProt P10635); test: Cytochrome P450 Family 2 Subfamily D Member 6 (CYP2D6) small molecule antagonists: luciferase reporter qHTS assay (AID 1671196); further: nearly all actives have a fitted effect of over 50% in size; further: potency means the concentration at half of the fitted maximal effect; on activity change, negative = inhibition: series mostly up to about 120 µM
# Cytochrome P450 2D6 (Homo sapiens), sequence (P10635 whole entry, looked up): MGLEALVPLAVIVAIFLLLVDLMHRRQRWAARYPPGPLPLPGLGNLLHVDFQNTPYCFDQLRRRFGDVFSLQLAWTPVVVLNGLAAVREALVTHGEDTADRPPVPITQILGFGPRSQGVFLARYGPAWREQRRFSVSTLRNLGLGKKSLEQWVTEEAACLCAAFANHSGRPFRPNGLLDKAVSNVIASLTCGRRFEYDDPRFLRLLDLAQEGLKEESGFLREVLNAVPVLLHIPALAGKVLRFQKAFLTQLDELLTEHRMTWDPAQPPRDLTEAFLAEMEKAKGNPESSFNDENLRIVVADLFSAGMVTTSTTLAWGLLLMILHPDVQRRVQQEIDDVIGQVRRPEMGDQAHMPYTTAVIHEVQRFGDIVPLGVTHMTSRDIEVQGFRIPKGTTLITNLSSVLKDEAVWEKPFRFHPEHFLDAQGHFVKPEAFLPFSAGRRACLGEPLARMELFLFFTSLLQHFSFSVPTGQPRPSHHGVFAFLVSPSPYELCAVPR
# Summary of the method: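 Luminogenic proluciferin substrate, CYP2D6 enzyme; 10 min RT preincubation with compound, NADPH regeneration system added, 1 h RT. Stop/detection reagent, 20 min RT, luminescence read (RLU). Signal proportional to CYP activity.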
# [6] = target: Cytochrome P450 1A2 (Homo sapiens) (UniProt P05177); test: Cytochrome P450 Family 1 Subfamily A Member 2 (CYP1A2) small molecule antagonists: luciferase reporter qHTS assay (AID 1671199); further: nearly all actives have a fitted effect of over 50% in size; further: potency means the concentration at half of the fitted maximal effect; on activity change, negative = inhibition: series mostly up to about 120 µM
# Cytochrome P450 1A2 (Homo sapiens), sequence (P05177 whole entry, looked up): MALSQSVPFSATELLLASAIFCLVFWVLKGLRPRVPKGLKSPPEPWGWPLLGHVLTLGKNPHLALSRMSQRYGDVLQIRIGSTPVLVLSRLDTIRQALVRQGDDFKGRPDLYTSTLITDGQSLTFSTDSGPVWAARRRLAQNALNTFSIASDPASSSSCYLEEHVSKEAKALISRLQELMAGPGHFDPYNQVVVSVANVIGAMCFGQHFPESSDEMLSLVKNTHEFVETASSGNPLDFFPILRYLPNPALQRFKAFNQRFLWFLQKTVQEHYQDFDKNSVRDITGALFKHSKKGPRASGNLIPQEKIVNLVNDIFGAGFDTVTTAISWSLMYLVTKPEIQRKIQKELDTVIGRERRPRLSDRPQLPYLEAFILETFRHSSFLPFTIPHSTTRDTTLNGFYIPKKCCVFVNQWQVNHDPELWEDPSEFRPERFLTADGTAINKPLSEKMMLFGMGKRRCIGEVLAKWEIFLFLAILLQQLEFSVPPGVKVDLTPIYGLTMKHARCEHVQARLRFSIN
# Summary of the method: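 Luminescence readout (relative luminescence units) after luciferin detection reagent, 20 min RT. Preceded by 1 h room-temperature CYP1A2 reaction with NADPH regeneration solution following 10 min compound preincubation with enzyme and proluciferin substrate. Furafylline positive control.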
# [7] = target: Cytochrome P450 2C19 (Homo sapiens) (UniProt P33261); test: Cytochrome P450 Family 2 Subfamily C Member 19 (CYP2C19) small molecule antagonists: luciferase reporter qHTS assay (AID 1671197); further: nearly all actives have a fitted effect of over 65% in size; further: potency means the concentration at half of the fitted maximal effect; on activity change, negative = inhibition: series mostly up to about 120 µM
# Cytochrome P450 2C19 (Homo sapiens), sequence (P33261 whole entry, looked up): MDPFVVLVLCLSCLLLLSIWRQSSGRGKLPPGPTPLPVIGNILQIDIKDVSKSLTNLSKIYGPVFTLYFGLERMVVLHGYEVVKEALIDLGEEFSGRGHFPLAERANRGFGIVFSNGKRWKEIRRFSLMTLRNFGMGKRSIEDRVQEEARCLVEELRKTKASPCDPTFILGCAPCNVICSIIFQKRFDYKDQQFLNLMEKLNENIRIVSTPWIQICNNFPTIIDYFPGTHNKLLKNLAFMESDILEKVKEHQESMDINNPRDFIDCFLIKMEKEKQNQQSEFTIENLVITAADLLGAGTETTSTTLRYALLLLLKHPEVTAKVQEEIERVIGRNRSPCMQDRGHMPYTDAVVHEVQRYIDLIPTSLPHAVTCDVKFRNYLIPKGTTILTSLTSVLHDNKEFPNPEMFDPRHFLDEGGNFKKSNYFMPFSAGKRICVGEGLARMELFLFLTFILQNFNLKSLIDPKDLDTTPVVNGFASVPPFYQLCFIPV
# Summary of the method: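 P450-Glo CYP2C19 screening system; proluciferin substrate; DMSO compound stocks; 10 min RT preincubation; NADPH regeneration, 1 h at 37C; luciferin detection reagent, 20 min RT; luminescence as RLU.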
# [8] = target: Cytochrome P450 2C9 (Homo sapiens) (UniProt P11712); test: Cytochrome P450 Family 2 Subfamily C Member 9 (CYP2C9) small molecule antagonists: luciferase reporter qHTS assay (AID 1671198); further: nearly all actives have a fitted effect of over 50% in size; further: potency means the concentration at half of the fitted maximal effect; on activity change, negative = inhibition: series mostly up to about 120 µM
# Cytochrome P450 2C9 (Homo sapiens), sequence (P11712 whole entry, looked up): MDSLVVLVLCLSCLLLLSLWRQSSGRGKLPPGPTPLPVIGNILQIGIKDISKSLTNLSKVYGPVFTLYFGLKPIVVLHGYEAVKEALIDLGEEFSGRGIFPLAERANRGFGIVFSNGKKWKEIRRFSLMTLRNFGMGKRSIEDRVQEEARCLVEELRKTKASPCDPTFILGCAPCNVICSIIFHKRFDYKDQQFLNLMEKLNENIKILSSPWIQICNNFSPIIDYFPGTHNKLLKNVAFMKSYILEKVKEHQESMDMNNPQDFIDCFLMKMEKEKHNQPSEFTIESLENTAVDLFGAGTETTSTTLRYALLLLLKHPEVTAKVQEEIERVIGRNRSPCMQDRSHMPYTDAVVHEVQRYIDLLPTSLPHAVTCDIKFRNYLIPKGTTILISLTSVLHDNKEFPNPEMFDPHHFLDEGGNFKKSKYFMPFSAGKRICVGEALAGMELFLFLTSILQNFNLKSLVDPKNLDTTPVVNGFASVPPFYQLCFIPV
# Summary of the method: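 P450-Glo proluciferin substrate with CYP2C9 enzyme; 10 min RT preincubation, then NADPH regeneration 1 h at 37C; luciferin detection reagent 20 min RT, luminescence in relative luminescence units.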
# [9] = target: Voltage-gated inwardly rectifying potassium channel KCNH2 (Homo sapiens) (UniProt Q12809); test: Human Ether-a-go-go-Related Gene (hERG) channel small molecule antagonists: fluorescence cell-based qHTS assay (AID 1671200);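 further: hERG-expressing U2OS cells given a thallium stimulus after FluxOR II dye loading; series mostly up to about 77 µM; nearly all actives have a fitted effect of over 50% in size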
# Voltage-gated inwardly rectifying potassium channel KCNH2 (Homo sapiens), sequence (Q12809 whole entry, looked up): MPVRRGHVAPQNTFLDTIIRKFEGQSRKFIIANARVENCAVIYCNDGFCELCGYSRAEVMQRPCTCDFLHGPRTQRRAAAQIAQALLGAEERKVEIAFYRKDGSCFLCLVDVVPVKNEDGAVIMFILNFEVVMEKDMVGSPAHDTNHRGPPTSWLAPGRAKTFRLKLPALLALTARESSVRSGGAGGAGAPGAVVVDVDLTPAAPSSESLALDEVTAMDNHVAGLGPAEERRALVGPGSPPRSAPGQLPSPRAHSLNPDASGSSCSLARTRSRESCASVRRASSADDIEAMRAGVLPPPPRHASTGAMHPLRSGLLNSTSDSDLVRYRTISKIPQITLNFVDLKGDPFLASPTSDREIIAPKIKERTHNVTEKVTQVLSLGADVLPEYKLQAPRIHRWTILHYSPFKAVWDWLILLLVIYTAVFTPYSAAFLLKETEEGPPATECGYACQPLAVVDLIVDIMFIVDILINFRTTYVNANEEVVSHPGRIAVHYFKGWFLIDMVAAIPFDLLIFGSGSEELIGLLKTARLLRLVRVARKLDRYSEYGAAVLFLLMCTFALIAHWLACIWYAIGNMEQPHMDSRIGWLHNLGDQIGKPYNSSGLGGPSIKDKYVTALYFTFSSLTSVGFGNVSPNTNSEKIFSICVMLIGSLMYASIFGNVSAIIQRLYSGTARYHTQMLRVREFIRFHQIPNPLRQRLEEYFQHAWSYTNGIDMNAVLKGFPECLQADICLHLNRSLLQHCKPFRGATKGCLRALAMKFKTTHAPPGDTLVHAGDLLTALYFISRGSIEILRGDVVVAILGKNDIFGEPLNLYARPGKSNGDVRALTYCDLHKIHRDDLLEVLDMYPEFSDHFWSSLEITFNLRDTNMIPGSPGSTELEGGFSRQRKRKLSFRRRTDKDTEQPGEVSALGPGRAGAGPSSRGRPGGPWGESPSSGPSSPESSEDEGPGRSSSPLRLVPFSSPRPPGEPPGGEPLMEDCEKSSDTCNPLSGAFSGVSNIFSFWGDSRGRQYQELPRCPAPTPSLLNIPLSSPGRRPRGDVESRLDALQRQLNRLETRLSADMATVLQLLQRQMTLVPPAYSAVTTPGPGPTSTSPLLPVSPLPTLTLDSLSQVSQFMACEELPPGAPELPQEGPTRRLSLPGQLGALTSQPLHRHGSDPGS
# Summary of the method: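 Cell line hERG-U2OS; dye FluxOR II, 1 h RT dark; Tl+ stimulus; ex 480/em 540 nm, read each second for 2 min.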
# [10] = target: Cytochrome P450 3A4 (Homo sapiens) (UniProt P08684); test: Cytochrome P450 Family 3 Subfamily A Member 4 (CYP3A4) small molecule antagonists: luciferase reporter qHTS assay (AID 1671201); further: nearly all actives have a fitted effect of over 50% in size; further: potency means the concentration at half of the fitted maximal effect; on activity change, negative = inhibition: series mostly up to about 120 µM
# Cytochrome P450 3A4 (Homo sapiens), sequence (P08684 whole entry, looked up): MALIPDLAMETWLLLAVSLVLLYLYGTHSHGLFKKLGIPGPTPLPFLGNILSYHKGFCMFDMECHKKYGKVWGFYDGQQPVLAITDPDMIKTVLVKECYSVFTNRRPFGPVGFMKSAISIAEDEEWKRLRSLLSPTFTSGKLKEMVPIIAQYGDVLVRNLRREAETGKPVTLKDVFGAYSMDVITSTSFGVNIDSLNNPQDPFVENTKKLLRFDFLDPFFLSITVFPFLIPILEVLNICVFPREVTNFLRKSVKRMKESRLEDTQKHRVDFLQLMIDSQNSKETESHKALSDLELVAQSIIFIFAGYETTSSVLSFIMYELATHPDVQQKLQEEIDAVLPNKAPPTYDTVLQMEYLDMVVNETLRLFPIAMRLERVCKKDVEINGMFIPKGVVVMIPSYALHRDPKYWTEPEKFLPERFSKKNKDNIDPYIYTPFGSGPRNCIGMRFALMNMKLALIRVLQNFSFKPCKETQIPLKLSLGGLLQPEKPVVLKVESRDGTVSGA
# Summary of the method: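 Room-temperature assay throughout: 10 min compound–enzyme/substrate preincubation, 1 h reaction after NADPH regeneration solution, 20 min detection. Luciferin formed from proluciferin substrate is quantified by luminescence.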
# [11] = target: Nuclear receptor subfamily 1 group I member 2 (Homo sapiens) (UniProt O75469); test: CYP3A4 induction through human pregnane X receptor (PXR) by small molecules, qHTS assay (AID 1346984); further: nearly all actives have a fitted effect of over 40% in size
# Summary of the method: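 HepG2-derived DPX-2 line carrying PXR plus a CYP3A4-promoter luciferase reporter; cells plated 5 hr, compound-exposed 24 hr at 37C. CYP3A4 activity probed with 3uM (final) Luciferin-IPA for 3hr, then luciferase read after One-Glo.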
# [12] = target: Nuclear receptor subfamily 1 group I member 2 (Homo sapiens) (UniProt O75469); test: Human pregnane X receptor (PXR) activation by small molecules, qHTS assay (AID 1346985); further: nearly all actives have a fitted effect of over 40% in size; further: potency means the concentration at half of the fitted maximal effect
# Summary of the method: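 DPX-2 cells (HepG2 co-transfected with a PXR response element and a CYP3A4-promoter luciferase construct) were seeded at 2,000 per well, rested 5 hr at 37C, then exposed to DMSO-dissolved compounds for 24 hr. Activation was read as luciferase luminescence.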
Structure (SMILES),outcome [1],Potency [2],Potency [3],Potency [4],Potency [5],Potency [6],Potency [7],Potency [8],outcome [9],Potency [10],max activation [4],outcome [11],Potency [12],"activity change, negative = inhibition [8]"
CC[C@H](C)C(=O)O[C@H]1C[C@@H](C)C=C2C=C[C@H](C)[C@H](CC[C@@H]3C[C@@H](O)CC(=O)O3)[C@H]21,inactive,69.6 µM (active) and inactive,24.7 µM (active) and inactive,12.6 µM (active),36.1 µM (active) and inactive,inactive,–,–,–,–,–,–,–,–
CCCCC(CC)CO (centres undefined),inactive,inactive,inactive,–,inactive,inactive,inactive,inactive,inactive,inactive,–,–,–,–
CCN(CC)c1ccc(C(=O)c2ccccc2C(=O)O)c(O)c1,inactive,inactive,27.4 µM (active) and 19.3 µM (active),–,inactive,inactive,71.3 µM (active) and inactive,35.7 µM (active) and 31.7 µM (active),inactive,inactive,–,–,–,–
CN(C)CCOCCN(C)C,inactive,inactive,inactive,–,inactive,inactive,inactive,inactive,inactive,inactive,–,–,–,–
Cc1cnc(C(=O)NCCc2ccc(S(=O)(=O)NC(=O)NC3CCCCC3)cc2)cn1,inactive,inactive,inactive,–,–,–,–,–,–,–,–,–,–,–
O=C(O)c1cc(O)c(O)c(O)c1,inactive,43.7 µM (active),inactive,–,–,inactive,–,–,inactive,inactive,-1.49% (inactive),inactive,inactive,–
OC[C@H]1O[C@@](CO)(O[C@H]2O[C@H](CO)[C@@H](O)[C@H](O)[C@H]2O)[C@@H](O)[C@@H]1O,inactive,inactive,inactive and 27.3 µM (active),–,–,inactive,inactive,inactive,inactive,inactive,0.408% (inactive),inactive,inactive,–
CN(C)CCC(c1ccc(Cl)cc1)c1ccccn1 (centres undefined),inactive,–,–,–,–,–,–,–,–,–,–,–,–,–
COc1ccc2cc([C@H](C)C(=O)O)ccc2c1,inactive,–,–,–,–,–,–,–,–,–,–,–,–,–
CCCCCC1=CCCC1=O,inactive,inactive,62.4 µM (active) and inactive,–,inactive,inactive,20.4 µM (active) and inactive,–,inactive,inactive,–,–,–,–
C=CCNC(N)=S,inactive,inactive,inactive,–,61.9 µM (active) and inactive,inactive,–,inactive,inactive,inactive,-2.6% (inactive),inactive,inactive,–
CCC(O)OC(O)CC (centres undefined),inactive,inactive,inactive,–,36 µM (active) and inactive,inactive,–,inactive,inactive,inactive,–,–,–,–
O=S(=O)(O)c1ccc2ccccc2c1,inactive,inactive,inactive,–,inactive,inactive,–,inactive,inactive,inactive,–,–,–,–
C=C(C)C(=O)O[C@H]1C[C@@H]2CC[C@@]1(C)C2(C)C,inactive,inactive,inactive,–,inactive,inactive,17.7 µM (active) and inactive,inactive,inactive,inactive,–,–,–,–
CC(=O)OCC(=O)[C@@]12N=C(C)O[C@@H]1C[C@H]1[C@@H]3CCC4=CC(=O)C=C[C@]4(C)[C@H]3[C@@H](O)C[C@@]12C,inactive,inactive,17.2 µM (active),15.8 µM (active),inactive,inactive and 17.4 µM (active),inactive,inactive,inactive,inactive,–,inactive,inactive,–
CC1CCC2CC1C2(C)C (centres undefined),inactive,inactive,inactive,–,21.6 µM (active) and inactive,inactive,inactive,inactive,inactive,inactive and 39.9 µM (active),–,–,–,–
C[Si](O[Si](C)(C)C)O[Si](C)(C)C,inactive,inactive,inactive,–,inactive,inactive,–,inactive,inactive,inactive,–,–,–,–
CC(c1cc2ccccc2s1)N(O)C(N)=O (centres undefined),inactive,inactive,34.4 µM (active) and inactive,–,–,8.94 µM (active) and 11.5 µM (active),31.7 µM (active),71 µM (active),inactive,20 µM (active),1.87% (inactive),inactive,inactive,–
COS(C)(=O)=O,inactive,inactive,inactive,–,inactive,inactive,–,inactive,inactive,inactive,–,–,–,–
CC(=O)Nc1ccccc1,inactive,inactive,inactive,–,–,inactive,–,inactive,inactive,inactive,-1.12% (inactive),inactive,inactive,–
O=P(OC(CCl)CCl)(OC(CCl)CCl)OC(CCl)CCl,inactive,30.5 µM (active),34.2 µM (active) and 6.11 µM (active),–,39.7 µM (active) and 35.6 µM (active),35.4 µM (active) and 31.7 µM (active),7.06 µM (active) and 35.6 µM (active),35.4 µM (active) and 35.6 µM (active),inactive,706 nM (active) and 2.83 µM (active),–,–,–,–

Structure (SMILES),outcome [1],Potency [2],Potency [3],Potency [4],Potency [5],Potency [6],Potency [7],Potency [8],outcome [9],Potency [10],max activation [4],outcome [11],Potency [12],"activity change, negative = inhibition [8]"
CC1=CCC2CC1C2(C)C (centres undefined),inactive,inactive,inactive,–,inactive and 7.1 µM (active),inactive,inactive,inactive,inactive,inactive,-0.804% (inactive),inactive,inactive,–
Cc1cccc(O)c1,inactive,inactive,inactive,–,inactive,–,inactive,inactive,inactive,inactive,–,–,–,–
CCCCOC(=O)COc1ccc(Cl)cc1Cl,inactive,inactive,inactive,–,inactive,40.4 µM (active) and 39.9 µM (active),36 µM (active) and 39.9 µM (active),36 µM (active) and 35.6 µM (active),–,inactive,–,–,–,–
O=C(O)c1ccc(C(=O)O)cc1,inactive,inactive,inactive,–,inactive,–,inactive,inactive,inactive,inactive,–,–,–,–
CC(C)c1ccc(S(=O)(=O)O)cc1,inactive,inactive,inactive,–,inactive,inactive,–,inactive,inactive,inactive,–,–,–,–
CC(=O)Nc1cccc(O)c1,inactive,inactive,inactive,–,inactive,inactive,–,inactive,inactive,inactive,-2.31% (inactive),inactive,inactive,–
O=C(OCCOCCOC(=O)c1ccccc1)c1ccccc1,inactive,inactive,inactive,–,inactive,5.01 µM (active) and 8.94 µM (active),35.5 µM (active) and 39.9 µM (active),8.91 µM (active) and 14.2 µM (active),inactive,inactive,–,–,–,–
Cc1ccc(S(N)(=O)=O)cc1,inactive,inactive,inactive,–,inactive,inactive,–,inactive,inactive,28.1 µM (active) and inactive,–,–,–,–
O=C(O)[C@H](O)[C@@H](O)[C@H](O)[C@H](O)CO,inactive,inactive,inactive,–,inactive,–,89.2 µM (active),–,inactive,inactive,-0.835% (inactive) and -2.16% (inactive),inactive,inactive,3.47% [at 4.07 µM] (inactive)
CN(C)CCCN,inactive,inactive,inactive,–,inactive,inactive,inactive,inactive,inactive,inactive,–,–,–,–
CC(=O)CC(=O)Nc1ccccc1,inactive,inactive,inactive,–,inactive,35.5 µM (active) and 39.9 µM (active),70.9 µM (active),–,inactive,inactive,–,–,–,–
CCCC(C)=O,inactive,inactive,inactive,–,inactive,inactive,inactive,inactive,inactive,inactive,–,–,–,–
CCCCC(CC)COC(=O)C(C#N)=C(c1ccccc1)c1ccccc1 (centres undefined),inactive,inactive,13.7 µM (active) and 10.6 µM (active),–,5.03 µM (active) and 5.49 µM (active),31.7 µM (active),7.1 µM (active),2.83 µM (active) and 3.09 µM (active),inactive,–,–,–,10 µM (active),–
O=c1[nH]c(=O)n([C@H]2C[C@H](O)[C@@H](CO)O2)cc1Br,inactive,inactive,12.4 µM (active) and inactive,4.47 µM (active),–,40.6 µM (active) and inactive,inactive,inactive,inactive,inactive,–,inactive,inactive,–
C#CCN(C)Cc1ccccc1,inactive,inactive,inactive,–,–,–,–,inactive,inactive,inactive,-0.422% (inactive),inactive,inactive,–
O=c1[nH]c(=O)n([C@H]2CCCO2)cc1F,inactive,inactive,inactive,–,inactive,inactive,inactive,inactive,inactive,inactive,-0.0643% (inactive),inactive,inactive,–
FC(F)(F)c1ccc(Cl)c(Cl)c1,inactive,inactive,inactive,–,inactive,–,inactive,inactive,inactive,inactive,–,–,–,–
O=C(O)c1cc(=O)c2c(OCC(O)COc3cccc4oc(C(=O)O)cc(=O)c34)cccc2o1,inactive,inactive,inactive,–,–,inactive,inactive,inactive,inactive,inactive,–,–,–,–
O=C(O)CCCCCCCCCCC(=O)O,inactive,inactive,inactive,–,–,inactive,32 µM (active) and 31.7 µM (active),–,inactive,inactive,–,–,–,–
CCCCCCOCCO,inactive,inactive,inactive,–,–,inactive,–,inactive,inactive,inactive,–,–,–,–
